Source: PubChem
In the library only some 3% were active in any assay of this set; here they are far more common.
KDM5B inh = inhibitors of human KDM5B histone demethylase. Q9UGL1. KDM5B demethylase, FDH-coupled NADH fluorescence (FDH is formaldehyde dehydrogenase). Potency, µM (highest dose often 57.7 µM), most hits filed as inhibitors. 2.6% of 220,000 active. AID 1347165; note: potency is the fitted concentration of half-maximal effect; 0% is about no effect; nearly all actives have a fitted effect of over 70% in size
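Measured: NADH fluorescence change, 30 min, RT. System: KDM5BΔAP 200 nM final, H3K4me3 peptide, α-KG, Fe(II), ascorbate, NAD⁺ plus FDH, pH 7.5 HEPES. Compounds: titrated, 10 min pre-incubation with enzyme.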
SNCA viab count = counter-screen for SNCA expression inhibitors: cell viability | 0.12% of 150,000 active | AID 1671193 | HEK-293-SNCA-luc viability, GF-AFC fluorescence, 24 h | Potency, µM (doses to about 57.1 µM), for the others: at the highest dose activity change, negative = cytotoxicity, usual class: cytotoxic;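 note: potency is the fitted concentration of half-maximal effect; 0% = DMSO-treated cells and -100% = medium-only wells without cells; nearly all actives have a fitted effect of over 30% in size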
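HEK-293-SNCA-luc cells (1500/well) plated 24 h, then exposed 24 h to a dilution series; GF-AFC added 30 min at 37C, fluorescence 405/540 nm; normalised to medium-only and DMSO wells, Hill fit.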
IP6K1 inhibitor = blocks human inositol hexakisphosphate kinase 1; Q92551; IP6K1 kinase, ADP-Glo luminescence, 2 h; active compounds read low; activity change, % (series mostly up to about 58 µM); 0.81% of 140,000 active; AID 1645851; in the data active = activity change below about -25%; note: % is set by controls: 0 for no effect and ±100 for the full control effect
Target sequence (Q92551 whole entry, looked up): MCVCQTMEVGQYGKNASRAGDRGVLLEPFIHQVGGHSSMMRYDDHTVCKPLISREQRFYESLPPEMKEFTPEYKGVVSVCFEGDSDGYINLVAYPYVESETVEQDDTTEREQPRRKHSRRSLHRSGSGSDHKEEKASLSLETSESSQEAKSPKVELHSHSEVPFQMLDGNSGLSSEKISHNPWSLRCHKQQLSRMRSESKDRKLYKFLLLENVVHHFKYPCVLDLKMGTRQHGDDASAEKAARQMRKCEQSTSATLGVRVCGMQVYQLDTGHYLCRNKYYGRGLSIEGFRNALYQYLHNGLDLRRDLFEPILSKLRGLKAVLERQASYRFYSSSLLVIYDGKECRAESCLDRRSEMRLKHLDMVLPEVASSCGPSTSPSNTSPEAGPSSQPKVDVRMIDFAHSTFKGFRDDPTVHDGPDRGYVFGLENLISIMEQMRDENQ
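ADP-Glo luminescence measures ADP made by human IP6K1 during a 2 h RT reaction with ATP/IP6 (mix at 1.3 mM/130 uM); top library doses 57.5 and 19.1 uM final.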
SNCA expr inhib = reduces expression of the alpha-synuclein gene; HEK-293 SNCA-luciferase knock-in, luminescence, 24 h; Potency, µM (highest dose often 57.2 µM), without a hit: at the highest dose activity change, negative = inhibition, most hits filed as inhibitors; 0.17% of 140,000 active; AID 1671194;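 note: potency is the fitted concentration of half-maximal effect; plate controls were DMSO cells for no effect and cell-free wells for full effect; nearly all actives have a fitted effect of over 45% in size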
IP6K1 conf = confirmation of human IP6K1 inhibitors. recombinant IP6K1 kinase, ADP-Glo luminescence, 2 h. AID 1645852. shares compounds with IP6K1 inhibitor. Potency, µM (top dose mostly 49 µM), for inactives: top-dose activity change, negative = inhibition, actives largely listed as inhibitors. 13% of 1,200 active; note: potency is the fitted concentration of half-maximal effect; % is set by controls: 0 for no effect and ±100 for the full control effect; nearly all actives have a fitted effect of over 65% in size
An asterisk follows results filed as active; i = inactive; ? = inconclusive; . = not tested or not shown; ! = not active in a repeat; [ ] = another dose, or the depositor's remark. Unless noted, calls come from the whole dose curve; as a rule, active = well fitted curve in the direction sought with a large enough effect; inconclusive = small, poorly fitted or top-dose-only effect, or another doubt; inactive = no such curve, though single readings can be large; an effect the other way counts as inactive or inconclusive.

SMILES	KDM5B inh	SNCA viab count	IP6K1 inhibitor	SNCA expr inhib	IP6K1 conf
Cc1ccc(C)c(N2CCN(S(=O)(=O)c3csc(C(N)=O)c3)CC2)c1	i	-5.2%	-30.1*	-23.8%	?
Cc1ccc(C(=O)N2CCN(Cc3ccccc3-c3ccc(C)c(Cl)c3)CC2)cc1	.	3.1%[12.5 µM]	-10.5	-20.9%	.
COc1ccc2c(CN3CCN(c4ccc(F)cc4)CC3)cc(=O)oc2c1	i	.	.	.	.
O=C(c1ccco1)N(Cc1cccnc1)c1nc2ccc(F)cc2s1	i	-3.0%	-27.2*	86.3%	-16.6%
O=C(NC1CCCCCC1)c1cc(-c2ccc(Cl)cc2Cl)c2nncn2n1	.	-18.2%[12.5 µM]	9.3	-6.9%	.
O=C(Cn1cc(SCc2cccc(F)c2)c2ccccc21)N1CCCC1	i	-3.7%	-97.4*	104.1%	?
COc1cccc2c1cc1c(=O)n(CC(=O)NCc3ccc(C)o3)nc(C)n12	?	8.1%	-29.8*	-7.5%	-3.8%
Cc1cccc(C(=O)n2nc(-c3cccnc3)nc2NCc2ccccc2)c1	i	1.0%	-29.9*	17.8%	?
Cc1ccccc1CNC(=O)c1cnc2sc(N3CCOCC3)nn2c1=O	?	-1.4%	-99.7*	-9.4%	-14.9%
CS(=O)(=O)N1CCCC(C(=O)NCCc2cccnc2)CCNC(=O)CC1 (stereo unspecified)	i	3.3%	-3.4	-13.2%	.
COc1ccc(N2CCN(S(=O)(=O)c3ccc(-c4cnc(C5CC5)o4)cc3)CC2)cc1	i	-7.5%	-41.3*	-9.7%	-6.5%
CSc1ccc(-c2cccc(CN3CCC(N[S+](=O)([O-])c4ccc(C)cc4)CC3)c2)cc1	.	.	13.8	.	.
COc1cccc(CNC(=O)C2CCN(c3nccc(Nc4ccccc4Cl)n3)CC2)c1	.	-2.0%	10.3	-12.6%	.
C[S+](=O)([O-])c1cccc(NC(=O)Cc2c[nH]c3ncc(-c4ccccc4)cc23)c1	31.6µM*	-23.1%[87.6 µM]	-26.3*	-14.2%[87.6 µM]	?
O=C(CCCCn1c(=O)c2ccccc2n(Cc2cccc(Cl)c2)c1=O)NCc1ccc2c(c1)OCO2	i	5.3%	-28.0*	25.3%	-6.8%
Cc1noc(C)c1-c1cc2c(cc(C)n2C)c(-c2ccc(CO)cc2)n1	i	-0.5%[87.6 µM]	-1.9	22.6%[87.6 µM]	.
Fc1ccc(-c2csc(=Nc3cccc(C(F)(F)F)c3)n2Cc2ccc3c(c2)OCO3)cc1	?	13.4%	-25.8*	1.5%	2.5%
CCC1CN(Cc2nc(-c3ccc(OC)cc3F)oc2C)CCN1C(C)C (stereo unspecified)	?	-0.9%	-11.5	12.6%	.
CCCOc1nccnc1NC1CCN(C(=O)c2cccs2)CC1	?	-14.9%	-2.0	-8.8%	.
Cc1oc2c(c1C(=O)NC1CCN(C)CC1)CN(Cc1ccc(F)cc1)CC2	?	-3.5%	0.9	-6.7%	.
NC(=O)CCn1cc(CN(CCO)Cc2ccccc2F)c2ccccc21	i	20.3%	3.6	3.3%	.
Cc1noc(C)c1Cc1ccc(C(=O)N2CCC(c3nc(CCOCC4CC4)no3)C2)o1 (stereo unspecified)	.	-0.9%	-4.1	4.8%	.
Cc1cc(CNC(=O)Cc2nonc2C)c2[nH]c(-c3ccccc3)c(C)c2c1	?	-9.5%	-28.6*	18.7%	-13.4%
Cc1ccc(-c2cc(C(=O)N3CCC(c4nc(C5CCOCC5)no4)C3)c3ccccc3n2)cc1C (stereo unspecified)	25.1µM*	?	-28.2*	10µM*	-2.2%
c1ccc(Oc2cc3c(cn2)NCCN(Cc2ccsc2)C3)cc1	?	6.4%[87.6 µM]	-29.3*	11.3%[87.6 µM]	-3.9%
SMILES	KDM5B inh	SNCA viab count	IP6K1 inhibitor	SNCA expr inhib	IP6K1 conf
CCOc1ccc(-c2cc(C(=O)Oc3ccc(C#N)cc3)no2)cc1	?	10.0%	-27.1*	-3.0%	?
O=C(NCc1cccs1)c1ccc2c(c1)sc1nc(-c3ccccc3)cn12	?	-16.3%	-25.4*	143.1%	?
COc1cc(-c2nc(-c3c(C)noc3C)cc3cc(CN(C)C)oc23)ccn1	35.5µM*	-15.4%[87.6 µM]	-33.1*	3.4%[87.6 µM]	?
Cc1cc(-c2cc3c(nc2-c2ccccc2)nc(C(=O)NCCN(C)C)n3C)ccn1	i	-10.3%[87.6 µM]	2.8	9.1%[87.6 µM]	.
CSc1ccc(-c2cccc(C(=O)NCC(=O)NCc3ccc(F)cc3)c2)cc1	.	-3.4%	3.9	-23.8%	.
CC#C[C@@H](CC(=O)O)c1ccc(OCc2cccc(-c3ccc(C(F)(F)F)cc3)c2)cc1	.	-11.2%	-28.3*	.	?
COc1ccccc1-c1cccc(CN2CCC(NC(=O)c3ccccc3C)CC2)c1	.	.	16.8	.	.
COc1ccc(CNC(=O)C(=O)NCC(c2ccco2)S(=O)(=O)c2ccc(Cl)cc2)cc1 (stereo unspecified)	i	3.7%	-29.0*	-5.0%	20.4%
O=C(CCC[C@@H]1[C@H]2CCCN3CCC[C@@H](CN1Cc1ccccc1)[C@@H]23)N1CCCC1	i	-4.2%	-5.5	-3.4%	.
O=C(O)c1ccc(Nc2ncc3c(n2)-c2ccc(Cl)cc2C(c2c(F)cccc2F)=NC3)cc1	.	-15.0%	-48.9*	119.1%	10.3µM*
COc1ccc(CCNC(=O)CS(=O)Cc2nc(-c3ccc(C)cc3)oc2C)cc1OC (stereo unspecified)	i	-10.4%	-3.3	-1.9%	.
C=C1c2cccc(O)c2C(O)=C2C(=O)[C@]3(O)C(O)=C(C(N)=O)C(=O)[C@@H](N(C)C)[C@@H]3[C@@H](O)[C@H]12	.	-22.0%[23.9 µM]	-36.8*	-15.3%[25.6 µM]	-13.0%
CCc1cccc(CC)c1N(COC)C(=O)Cn1c(C)nc2ccccc21	?	-25.9%	-33.0*	?	13.3%
CCN1C[C@H]2CN(C)c3ccccc3[C@@H]2N(C(=O)c2ccc(C)cc2)CCC1=O	.	-5.9%[23.9 µM]	19.7	-0.2%[25.6 µM]	.
COc1ccc(C(=O)N2CCN(Cc3ccccc3-c3ccccc3F)CC2)cc1	.	-12.4%[12.5 µM]	10.5	-3.0%	.
Cc1nn(-c2ccccc2)c2c1C(C1CC1)N(CC1CN(C(=O)c3ccccc3F)C1)C2=O (stereo unspecified)	.	.	22.9	.	.
COCC(=O)NC1CCN(Cc2cccc(-c3ccc(F)c(F)c3)c2)CC1	.	?	3.7	-14.5%	.
Cc1ccc2nc(C(=O)N3CCN(c4cccc(Cl)c4)CC3)cn2c1	i	.	.	.	.
Nc1nc(Nc2cccc(Cl)c2)sc1C(=O)c1ccc(F)cc1	i	1.6%	-27.2*	-12.7%	-29.5%
COc1ccc(F)cc1-c1ccc(CN2CCC(NC(=O)c3ccc(C(F)(F)F)cc3)C2)cc1 (stereo unspecified)	.	.	-5.3	.	.
O=C(NCc1ccc(C(F)(F)F)cc1)C1(c2ccc(Cl)cc2)CCOCC1	.	.	10.1	.	.
Cc1ccc2c(n1)OC(COc1ccccc1)CN(Cc1ccccc1)C2=O (stereo unspecified)	.	.	-11.8	.	.
CS(=O)(=O)NCCc1ccc(CC2CCN(C(=O)COc3ccc(F)cc3)CC2)cc1	.	-8.1%	9.7	?	.
O=C1COCC2(CN1Cc1cccc(OC(F)(F)F)c1)CN(c1nccs1)C2	i	1.3%[87.6 µM]	7.0	-18.3%[87.6 µM]	.
